molecular target: AT4G31550 (Arabidopsis thaliana, UniProt Q9SV15 228-325); test: DPI-ELISA; DPI-ELISA, streptavidin 384-well plate, 1-2 pmol biotinylated dsDNA per well, crude native E. coli extract, anti-His detection; buffer as in Brand et al. [46],; high values mean tight binding; conditions: tags: C-terminal His (pET-DEST42); label: 5' biotin on forward strand; dsDNA, one strand shown
Sequence (Q9SV15 228-325): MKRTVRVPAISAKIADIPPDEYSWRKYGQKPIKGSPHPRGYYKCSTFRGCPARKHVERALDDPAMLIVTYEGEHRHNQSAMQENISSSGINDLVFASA

| Sequence | binding signal |
| --- | --- |
| AAAAAACTAACCGTCGCAGGCGTGTGAAAA | 0.715 ± 0.134 absorbance |
| AAAAAATCATCTCTATGTTATTGTTGAAAA | 0.58 ± 0.113 absorbance |
| AAAAAATCCTATCTTGGCTTTGGCCTAAAA | 0.65 ± 0.156 absorbance |
| AAAAAATGTTGTTGCTGTTGGTCCTAAAAA | 0.695 ± 0.0778 absorbance |
| AAAAAACACTCACACCTATACGGCTCAAAA | 0.665 ± 0.233 absorbance |
| AAAAAAACTTTCTATTCTGGATAAGTAAAA | 0.625 ± 0.134 absorbance |
| AAAAAAGACCGCAGCAAGAATTAAATAAAA | 0.49 ± 0.141 absorbance |
| AAAAAAACCGCGTCGCGGCCCGGGAAAA | 0.5 ± 0.113 absorbance |
| AAAAAATCCTGTTTGCGTTTGATTTTAAAA | 0.51 ± 0.099 absorbance |
| AAAAAACCGCTTACATTGCGTTGTCGAAAA | 0.605 ± 0.0495 absorbance |
| AAAAAAGCGTAAGCCTTGACAGTCGTAAAA | 0.725 ± 0.106 absorbance |
| AAAAAAGCGCGAATTCTAGAACTATAAAAA | 0.57 ± 0.113 absorbance |
| AAAAAACGCTCCGTTTTTGCAATGCGAAAA | 0.61 ± 0.0707 absorbance |
| AAAAAAACACCTGTATAGCATGGACGAAAA | 0.73 ± 0.0707 absorbance |
| AAAAAAGGCTCCGGCCCCCAATCGCAAAAA | 0.61 ± 0.0566 absorbance |
| AAAAAATAATATCGATACTCATGCCCAAAA | 0.685 ± 0.134 absorbance |
| AAAAAAACTATAGTCTTTGTCATGATAAAA | 0.64 ± 0.0707 absorbance |
| AAAAAAACCTCTTTATTCTCGATTGTAAAA | 0.585 ± 0.0495 absorbance |
| AAAAAAGTCCATAAACTAAATTGGATAAAA | 0.525 ± 0.0495 absorbance |

| Sequence | binding signal |
| --- | --- |
| AAAAAAGGTGAGGAAGTTGGGTATGGAAAA | 0.64 ± 0.0566 absorbance |
| AAAAAACTGTGTCCCCGTCCCATCTCAAAA | 0.525 ± 0.12 absorbance |
| AAAAAATATCATTGTTACCGTTGCTAAAAA | 0.465 ± 0.12 absorbance |
| AAAAAATCGCACTGCCGCCGATGGCTAAAA | 0.625 ± 0.134 absorbance |
| AAAAAACCGTATGTATATCTATATGTAAAA | 0.42 ± 0.113 absorbance |
| AAAAAATATGTAGCTGCCGTTACGCTAAAA | 0.54 ± 0.212 absorbance |
| AAAAAATTCGTTTTTCGTCTTTCATTAAAA | 0.7 ± 0.156 absorbance |
| AAAAAATGGTTTCAATTTTCCGTCCGAAAA | 0.405 ± 0.0778 absorbance |
| AAAAAAAACTGTCGCCCCCGGCTGGCAAAA | 0.545 ± 0.12 absorbance |
| AAAAAATCGTAAATGCCCATAGCCGTAAAA | 0.555 ± 0.106 absorbance |
| AAAAAAAATACTGCGCACTTGCACTCAAAA | 0.6 ± 0.127 absorbance |
| AAAAAACGGGATTCGAAACTTTTTGTAAAA | 0.54 ± 0.099 absorbance |
| AAAAAAATGGTGCCGCTGAGCAAATTAAAA | 0.555 ± 0.12 absorbance |
| AAAAAAAAATTTCGAGCCTCGGCGTAAAAA | 0.49 ± 0.0849 absorbance |
| AAAAAAGCTTCGCGCCAGCGGGAAAA | 0.695 ± 0.0636 absorbance |
| AAAAAATCCGTTCCCATTTGTCCGTCAAAA | 0.58 ± 0.0849 absorbance |
| AAAAAATACGTCTACGTGGTTGTCGTAAAA | 0.72 ± 0.127 absorbance |
| AAAAAAATCAGCCTGACTCTGGGCGTAAAA | 0.71 ± 0.141 absorbance |
| AAAAAAAGCTTCTATAGCTCCATGGAAAA | 0.515 ± 0.106 absorbance |
